From PubChem BioAssay (NCI)
Compounds without any hit were thinned out: in the full panel of roughly 83,000, 20% have a hit.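 The endpoint reported here, percent growth, reads 100 for growth as untreated, 0 for no net growth and -100 for all cells dead.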 Unmarked numbers belong to inactive results. Activity calls are given as the source filed them. The calls were made as follows: active = growth percent below 10; inactive = the rest.

tested on: RPMI-8226 leukemia; test: NCI-60 one-dose screen, 48 h (100 = growth as untreated, 0 = no growth, -100 = all killed); details: 10 µM unless noted

| Compound | growth |
| --- | --- |
| CSc1ccc(-c2n[nH]nc2-c2cc3ccccc3s2)cc1 | 40.1% |
| Clc1ccc2c(NCCCNc3nc(-n4ccnc4)nc4ccccc34)ccnc2c1 | 69.3% |
| CN1CCN(c2nc(NCCCNc3ccnc4cc(Cl)ccc34)c3ccccc3n2)CC1 | 8.13% (active) |
| CN(C)c1ccc(NC(=O)c2ccc(/C=C/C(=O)c3ncc[nH]3)cc2)cc1 | -4.78% (active) |
| COc1ccc(S(=O)(=O)N2CCCCC2)cc1NC(=O)c1[nH]c(C)c2c1CCCCC2=O | 10.1% |
| CCn1c(O)c(/C=N/NC(=O)C(C)c2ccc(CC(C)C)cc2)sc1=S (stereo not drawn) | 1.77% (active) |
| Cc1nn(-c2cc(=O)[nH]c3ccc(Cl)cc23)c(N)c1C#N | 97.7% |
| O=C1/C(=C(/c2ccccc2)N2CCOCC2)Cc2ccccc21 | 16.5% |
| O=C(COc1cccc(/C=C2\COc3ccccc3C2=O)c1)Nc1nccs1 | -67% (active) |
| CCN=C1C=CC(=C(c2ccc(N)cc2)c2ccc(N(CC)CC)c(C)c2)C=C1 | -30.8% (active) |
| O=C(C(=O)c1ccc2c(c1)OCO2)c1ccc2c(c1)OCO2 | 101% |
| COc1ccc(/C=C2\Oc3cc(OCCCCN4CCCC4)ccc3C2=O)cc1 | 80.7% |
| COc1cc(-c2nn(-c3ccc(Br)cc3)cc2C(=O)O)ccc1O | 95.7% |
| O=c1ccccc(-c2ccc(-c3ccco3)cc2)c1O | 8.75% (active) |
| Cn1cc(C(=O)c2nc(-c3c[nH]c4ccc(Br)cc34)no2)c2cc(F)ccc21 | 99.5% |
| COc1ccc(O)c(N=Nc2nccs2)c1 | 25.3% |
| CCc1nc(N)nc(N)c1C#CC(C)c1cc(-c2ccnc(C)c2)c2oc(C)nc2c1 (stereo not drawn) | 2.39% (active) |
| CC(=O)Nc1ccc(-n2c(O)c(/C=N/NC(=O)Cc3ccccc3Nc3c(Cl)cccc3Cl)sc2=S)cc1 | 106% |
| O=Nc1c(O)c(Cl)cc2ccccc12 | 40.1% |

| Compound | growth |
| --- | --- |
| FC(F)(F)c1ccc(-c2cn3nc(-c4c[nH]c5ccc(Br)cc45)sc3n2)cc1 | 107% |
| Cn1cc(-c2nonc2-c2c[nH]c3ccccc23)c2cccnc21 | 40.8% |
| Cn1cc(-c2nonc2-c2cn(C)c3ccc(F)cc23)c2ccccc21 | 13.5% |
| Brc1ccc(-c2csc(Nc3ccccn3)n2)cc1 | 68% |
| Clc1ccc2c(NCCNc3nc(N4CCOCC4)nc4ccccc34)ccnc2c1 | -37% (active) |
| COc1ccc(-c2cc(-c3ccc(Nc4ccnc5cc(Cl)ccc45)cc3)nc(N3CCOCC3)n2)cc1 | -1.81% (active) |
| COc1cc2c(cc1-c1c(C)noc1C)ncc1nc(C3CCCC3)n([C@H](C)COC(F)F)c12 | 14.7% |
| CCOc1cc2ncc(C#N)c(Nc3ccc(OCc4cccc(F)c4)c(Cl)c3)c2cc1NC(=O)CCCCC1CCSS1 (stereo not drawn) | 78.6% |
| Oc1ccccc1-c1nnc(CNc2ccc(Cl)cc2)o1 | 23.4% |
| COc1cc2c(cc1-c1c(C)noc1C)ncc1nc(C3CCCCC3)n([C@H](C)COC(F)F)c12 | 18.9% |
| COc1cc(/C=C/C(=O)Nc2cccnc2Nc2ccc(F)cc2)cc(OC)c1OC | 69.1% |
| Cn1c(NCCc2ccc(O)c(O)c2)nc2c1c(=O)n(Cc1ccc(Cl)c(Cl)c1)c(=O)n2C | 19.1% |
| Cc1ccc(C2=NN3C(C2)c2cc(Br)ccc2OC32CCN(Cc3ccccc3)CC2)o1 (stereo not drawn) | 80.8% |
| O=C1/C(=C/C(Cl)=C/c2ccccc2)SC(=S)N1CCc1ccc(O)cc1 | 2.88% (active) |
| NC(=O)c1cc(Br)ccc1NC(=O)/C=C/c1ccccc1 | 24.4% |
| CC(O)CN(CC(C)O)c1ccc2c(c1)Cc1cc([N+](=O)[O-])ccc1-2 (stereo not drawn) | 104% |
| C=C1C(=O)O[C@H]2[C@H]1CC/C(COC(=O)c1cc3cc(OC)ccc3[nH]1)=C\CC[C@@]1(C)O[C@@H]21 | -20.3% (active) |
| COc1cc(C(=O)/C=C/c2cccnc2Nc2ccc(Cl)cc2)cc(OC)c1OC | -30.2% (active) |
| O=c1cc(CSc2nnc(SCc3cc(=O)oc4c3ccc3ccccc34)o2)c2ccc3ccccc3c2o1 | 99.8% |
